Source: PubChem BioAssay
Vaccinia mCherry: vaccinia inhibition (mCherry reporter); Potency, µM (highest dose often 36.5 µM), usual class: inhibitors; hit rate 0.63% among 310,000; Vaccinia virus mCherry reporter infection, fluorescence; calls by dose curve; tested in A549 cells; further: nearly all actives have a fitted effect of over 35% in size
HCMV inh: human cytomegalovirus inhibition | HFF cells, HCMV-luciferase reporter, 72 h; active compounds read low | AID 1259415 | activity change, negative = inhibition, % at 57.5 µM | hit rate 4.5% among 410,000; in the data active means activity change below about -60%; inconclusive means no clear call, values can overlap the other calls; inactive means above about -39%
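Luciferase read-out from HCMV-luciferase-infected HFFs (MOI 1 PFU/cell) 72 h post infection at 37C; compounds added after 16 h cell attachment; activity normalized between buffer-only basal and Salinomycin (10uM) inhibitor controls.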
Sm TGR block: blocks Schistosoma mansoni thioredoxin glutathione reductase. hit rate 3% among 360,000. purified TGR, DTNB reduction, TNB absorbance 405 nm. Potency, µM (top dose mostly 114 µM), actives largely listed as inhibitors. Q962Y6. AID 485364; further: nearly all actives have a fitted effect of over 60% in size
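TGR 20 nM + NADPH 100 uM (dispensed conc.), cpd preinc 15 min RT; start with NADPH (500 uM addition) then DTNB (15 mM addition). Kinetic TNB absorbance, 405 nm filter. Four-parameter Hill fit across titration.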
Vaccinia Venus: vaccinia inhibition (Venus reporter). hit rate 0.46% among 330,000. AID 720580. Potency, µM (titrated, usually from 36.5 µM), actives largely listed as inhibitors. Vaccinia virus Venus reporter expression, fluorescence; calls by dose curve; tested in A549 cells; further: nearly all actives have a fitted effect of over 30% in size
HCV inh: blocks hepatitis C virus | Huh7.5.1 HCVcc-Cre infection, luciferase reporter, 44 h | Potency, µM (top dose mostly 41.8 µM), actives largely listed as inhibitors | hit rate 3.4% among 340,000
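Antiviral activity was scored by luciferase reporter output from cells infected with HCVcc-Cre (~0.5 moi) in presence of compound, 44 h infection period, cells seeded 1,000/well 4 h prior.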
FMDV inh: antivirals against foot and mouth disease virus; Potency, µM (highest dose often 57.9 µM), actives largely listed as inhibitors; FMDV antiviral cell-based qHTS; hit rate 1.2% among 410,000; calls by dose curve; tested in HEK293T cells; further: read-out not given here; nearly all actives have a fitted effect of over 45% in size
Large screens that a line does not name were inactive. Rows were chosen to be rich in hits. Some 9.3% of all compounds tested hit in one or more screens of this group. Unless noted, the call rests on the fitted dose curve; in most records, active means well fitted curve in the direction sought with a large enough effect; inconclusive means small, poorly fitted or top-dose-only effect, or another doubt; inactive means no such curve, though single readings can be large; an effect the other way counts as inactive or inconclusive.

O=C1CCC(=O)N1CC(=O)N1c2ccccc2Sc2ccccc21	none
COc1ccc(-n2cc(C(=O)N(C)c3cc(C)ccc3OC)c3ccccc3c2=O)cc1	HCMV inh -85 (no result: HCV inh)
COc1cccc(C(=O)NCCS(=O)(=O)NCc2ccco2)c1	HCMV inh -68, Sm TGR block inconclusive
CCOC(=O)c1[nH]c(=O)[nH]c1CSc1ccccn1	Sm TGR block 14µM (no result: Vaccinia mCherry, Vaccinia Venus)
Nc1ccc(S(=O)(=O)Nc2nccc(/C=C/c3cccc([N+](=O)[O-])c3)n2)cc1	none (no result: Sm TGR block, HCV inh)
CCN1C(=O)C(=Cc2ccc(N3CCOCC3)o2)C(=O)N(CC)C1=S	none (no result: Vaccinia mCherry, Vaccinia Venus)
CCOc1ccc(NC(=O)CN(C)C(=O)c2cn(-c3ccc(F)cc3)nc2-c2cccc(OC)c2)cc1OCC	Vaccinia Venus inconclusive, HCV inh inconclusive
COc1ccc(N2CCN(S(=O)(=O)CCNC(=O)/C=C/c3ccccc3)CC2)cc1	none
COc1cccc(-c2nc(CS(=O)(=O)CC(=O)NC3CCCCCC3)c(C)o2)c1	Sm TGR block inconclusive, HCV inh inconclusive (no result: Vaccinia mCherry, Vaccinia Venus)
COc1ccc2c(c1)c[n+](C)c1c3cc(OC)c(OC)cc3ccc21	HCMV inh -96 (no result: Sm TGR block, HCV inh)
COC(=O)C1=C(C)N(Cc2cccc(C(F)(F)F)c2)C(=NCC2CC2)NC1c1cccc(C(F)(F)F)c1 (configuration not stated)	HCMV inh -85 (no result: Vaccinia mCherry, Sm TGR block, Vaccinia Venus, HCV inh, FMDV inh)
CCn1nc(-c2ccc(C)cc2)nc2c(=O)n(C)c(=O)nc1-2	Vaccinia mCherry 2.5µM, Vaccinia Venus 3.2µM (no result: HCMV inh, Sm TGR block, HCV inh, FMDV inh)
Cc1ccccc1C(c1ncccc1C)N(C)C(=O)C1CCN(CCOc2ccc(Cl)cc2Cl)CC1 (configuration not stated)	Vaccinia Venus inconclusive (no result: Sm TGR block, HCV inh)
Brc1ccc2ncnc(Nc3cccc4ccccc34)c2c1	HCMV inh -66, HCV inh inconclusive (no result: FMDV inh)
Cc1ccc(Cl)cc1N1CCN(C(=O)CN(C2CCCCC2)S(C)(=O)=O)CC1	Vaccinia mCherry inconclusive, HCV inh inconclusive, FMDV inh 14µM
O=C(NCc1ccco1)c1cc(-c2ccccc2)nn1CC1CC(c2cccc([N+](=O)[O-])c2)=NO1 (configuration not stated)	HCV inh inconclusive (no result: Sm TGR block)
COc1ccc(CCn2c(C)cc(C(=O)CCl)c2C)cc1OC	HCMV inh -100, Sm TGR block 11µM, HCV inh inconclusive, FMDV inh 20µM (no result: Vaccinia mCherry, Vaccinia Venus)
COC(=O)CCC(=O)N1CCCC(CO)(Cc2ccccc2C)C1 (configuration not stated)	HCMV inh inconclusive (no result: Vaccinia mCherry, Vaccinia Venus)
CC(=O)c1c(C)[nH]c(C(=O)Nc2ccc(Cl)c(S(=O)(=O)N3CCOCC3)c2)c1C	Vaccinia mCherry inconclusive, HCV inh inconclusive, FMDV inh 22µM
COc1ccc(OC)c(CCNC(=O)CS(=O)(=O)Cc2nc(-c3ccc(C)cc3)oc2C)c1	HCV inh 3.55µM (no result: Vaccinia mCherry, Vaccinia Venus)
Cc1cccc(S(=O)(=O)Nc2nc3ccccc3nc2Nc2cccc(C(=O)O)c2)c1	none (no result: Vaccinia mCherry, Vaccinia Venus)
COc1ccc(NC(=O)CS(=O)(=O)Cc2nc(-c3ccc(C)cc3)oc2C)cc1	none
CCN(CC(=O)Nc1ccccc1C(F)(F)F)C(=O)CCOc1ccccc1C	none
COc1nn(CC(=O)N2N=C(C)CC2(O)C(F)(F)F)cc1[N+](=O)[O-] (configuration not stated)	none (no result: Vaccinia mCherry, Vaccinia Venus)
CC1CCCCN1S(=O)(=O)c1ccc(N(C(=O)c2cnccn2)C(C(=O)NC2CCCC2)c2cccs2)cc1 (configuration not stated)	HCMV inh inconclusive, HCV inh inconclusive
COC(=O)C1=C(C)N(Cc2ccccc2)C(=NCc2ccc(OC)cc2)N[C@H]1c1ccccc1	Vaccinia Venus inconclusive, HCV inh inconclusive
O=C(CC1SC(=Nc2ccccc2)N(CCc2c[nH]c3ccccc23)C1=O)Nc1ccccc1F (configuration not stated)	HCV inh inconclusive, FMDV inh inconclusive
Cc1c(C(=O)NC(C)c2ccccc2)c(-c2ccccc2)nn1-c1ccccc1 (configuration not stated)	none (no result: Vaccinia mCherry)
Cc1ccc(Cl)cc1N1CCN(C(=O)COc2ccc(S(=O)(=O)NC(C)C)cc2)CC1	Vaccinia mCherry inconclusive, HCMV inh -89, Vaccinia Venus inconclusive, HCV inh 10µM, FMDV inh inconclusive
O=C(c1ccccn1)N(Cc1ccco1)C1(C(=O)NC2CCCC2)CCCCC1	HCV inh inconclusive, FMDV inh inconclusive
CC1CCN(c2c(NCc3ccc(C(=O)N4CCc5ccccc54)cc3)c(=O)c2=O)CC1	HCMV inh -84.2
COC(=O)c1c(C)[nH]c(C(=O)CN2C(=O)NC3(CCOc4ccccc43)C2=O)c1C (configuration not stated)	HCV inh inconclusive (no result: Vaccinia mCherry, Vaccinia Venus)
CC(C)=C1SC(N2CCOCC2)=NC1=O	none (no result: Vaccinia mCherry)
CCN=C1NC(c2ccc(F)cc2)C(C(=O)OC)=C(C)N1Cc1cccc(C(F)(F)F)c1 (configuration not stated)	none (no result: Vaccinia mCherry, Sm TGR block, Vaccinia Venus, HCV inh, FMDV inh)
Cc1cc(C(=O)CCl)c(C)n1CCc1ccc(Cl)cc1	HCMV inh -98, Sm TGR block 7.9µM, HCV inh 10µM, FMDV inh 22µM
Nc1ccc(Nc2nc(-c3cc4ccccc4oc3=O)cs2)cc1	Vaccinia mCherry inconclusive, HCMV inh -61
Cn1nnnc1Sc1ncnc2scc(-c3ccccc3Cl)c12	HCMV inh -73 (no result: Vaccinia mCherry, Vaccinia Venus, HCV inh)
CCc1ccccc1NC(=O)CCCSc1nc2ccccc2s1	none (no result: Vaccinia mCherry, Vaccinia Venus)
Cc1cc(NC(=O)CCC(=O)N(Cc2ccco2)C2(C(=O)NC3CCCC3)CCC(C)CC2)no1 (configuration not stated)	HCV inh 14.1µM
Cc1nn(Cc2ccccc2)c(Cl)c1C(=O)Nc1ccc(OC(F)(F)F)cc1	HCMV inh -69
CCCC(=O)C1=C(O)C(C(=O)OC)C(C)(C)CC1=NCc1ccccc1 (configuration not stated)	Sm TGR block 100µM
Cc1ccc(-n2c(CNc3ccc(F)cc3)nnc2SCC(=O)O)cc1	none
COc1cc(C2C3=C(Nc4ncnn42)c2ccccc2CC3)cc(OC)c1OC (configuration not stated)	HCMV inh -89, Sm TGR block inconclusive, HCV inh inconclusive (no result: Vaccinia mCherry, Vaccinia Venus)
CCOC(=O)C=Nc1c(N)n(C)c(=O)n(C)c1=O	none
O=C1CC(c2nc3ccccc3[nH]2)CN1c1cccc(C(F)(F)F)c1 (configuration not stated)	HCMV inh -96, FMDV inh inconclusive
O=C(Cn1cnc2c(nnn2Cc2ccccc2)c1=O)c1ccccc1	none
O=C(O)c1cccnc1Nc1cccc(C(F)(F)F)c1	Vaccinia Venus inconclusive
Cc1ccc(/C=C/C(=O)Nc2ncc(C)s2)o1	Sm TGR block 25µM
CCOP(=O)(OCC)C(NC(=O)Cc1ccccc1)C(Cl)(Cl)Cl (configuration not stated)	none
COc1ccc(-c2noc(-c3cccc(OC)c3OC)n2)cc1	none (no result: HCV inh)
CCC(=O)NNc1ccc(Br)cc1	Vaccinia mCherry inconclusive
COc1cc2c3c(c1)C(C)=CC(C)(C)N3C(=O)C2=O	HCMV inh -85
O=C1OC(c2ccccc2)=N/C1=C\C=C\c1ccccc1[N+](=O)[O-]	none
O=c1[nH]c(/C=C/c2ccc(Br)cc2)nc2ccccc12	none (no result: Vaccinia mCherry, Vaccinia Venus)
Cc1cc(S(=O)(=O)ON2C(=O)c3ccccc3C2=O)ccc1F	Sm TGR block 0.79µM, FMDV inh inconclusive (no result: Vaccinia mCherry, Vaccinia Venus)
COc1ccc(C(=O)C2CCCN(Cc3cnc(N4CCOCC4)s3)C2)cc1F (configuration not stated)	HCV inh inconclusive, FMDV inh inconclusive
CN1C(=O)NC(=O)/C(=C\C=C\c2ccccc2[N+](=O)[O-])C1=O	HCMV inh -99.0, Sm TGR block inconclusive, HCV inh inconclusive, FMDV inh inconclusive
COc1cccc(CN2CCNC(=O)C2CC(=O)N(C)CCC2CCOCC2)c1OC (configuration not stated)	Sm TGR block 25µM (no result: HCV inh)
